Screening data: PubChem, National Center for Advancing Translational Sciences (NCATS)
FMDV antiviral – High Throughput Screening for Foot and Mouth Disease Virus Antivirals; Potency, µM (series often up to 57.9 µM), for the others: at the top dose activity change, negative = inhibition, actives largely listed as inhibitors; 410,000 compounds, 1.2% hits; FMDV antiviral cell-based qHTS; calls by dose curve; tested in HEK293T cells; note: read-out not given here; nearly all actives have a fitted effect of over 45% in size
HCV inhibitor – qHTS Assay for Inhibitors of Hepatitis C Virus (HCV); 340,000 compounds, 3.4% hits; AID 651820, 2012; Potency, µM (titrated, usually from 41.8 µM), for inactives: at the highest dose activity change, negative = inhibition, hits mostly inhibitors; Huh7.5.1 HCVcc-Cre infection, luciferase reporter, 44 h; active = well fitted inhibition curve with a large enough effect; inconclusive = small, poorly fitted or top-dose-only effect, or another doubt; inactive = no such curve, though single readings can be large or run the other way
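Compounds are dispensed onto cells plated 4 h earlier at 1,000 per well, with HCVcc-Cre virus (about 0.5 moi) added next. Following 44 h of culture, luminescent signal is measured for 15 sec after 15 min with substrate at room temperature.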
VACV Venus inh – qHTS for Stage-Specific Inhibitors of Vaccinia Orthopoxvirus: Venus Reporter Primary qHTS. Vaccinia virus Venus reporter expression, fluorescence. Potency, µM (doses to about 36.5 µM), for inactives: top-dose activity change, negative = inhibition, actives largely listed as inhibitors. 330,000 compounds, 0.46% hits. AID 720580, 2013; calls by dose curve; tested in A549 cells; note: nearly all actives have a fitted effect of over 30% in size
Lassa entry inh – qHTS for Inhibitors of binding or entry into cells for Lassa Virus; Lassa virus pseudotype entry inhibition, cell reporter; Potency, µM (top dose mostly 37.9 µM), inactives show at the highest dose activity change, negative = inhibition, actives largely listed as inhibitors; 300,000 compounds, 1.2% hits; calls by dose curve; tested in HEK293 cells; note: nearly all actives have a fitted effect of over 50% in size
Marburg entry inh – qHTS for inhibitors of binding or entry into cells for Marburg Virus. Marburg virus pseudotyped entry inhibition, cell reporter. 300,000 compounds, 1.8% hits. AID 540276, 2011. Potency, µM (highest dose often 37.8 µM), without a hit: top-dose activity change, negative = inhibition, actives largely listed as inhibitors; calls by dose curve; tested in HEK293 cells
Vaccinia mCherry – qHTS for Stage-Specific Inhibitors of Vaccinia Orthopoxvirus: mCherry Reporter Primary qHTS | AID 720579, 2013 | Potency, µM (doses to about 36.5 µM), without a hit: at the highest dose activity change, negative = inhibition, actives largely listed as inhibitors | Vaccinia virus mCherry reporter infection, fluorescence | 310,000 compounds, 0.63% hits; calls by dose curve; tested in A549 cells; note: nearly all actives have a fitted effect of over 35% in size
* = called active by the depositor; i = inactive; ? = inconclusive; . = no result shown; [ ] = dose if it differs, or a comment. Most compounds without a hit are left out; they make up all but 5.3% or so of the library. % is set by controls: 0 for no effect and ±100 for the full control effect; potency is the fitted concentration of half-maximal effect.

SMILES	FMDV antiviral	HCV inhibitor	VACV Venus inh	Lassa entry inh	Marburg entry inh	Vaccinia mCherry
COC(=O)CC=C[C@@H](C)[C@@H](C=NO[C@H](C)c1cn([C@@H]2COC[C@@H]2O)nn1)N[S+](=O)([O-])c1ccc(C)cc1	.	.	.	.	10%[14.2 µM]	.
Cc1ccccc1-c1ccc(C(=O)NCc2ccccc2)o1	50%	-4%[8.37 µM]	?	?	11%	-16%
CC1(C)CC2CC(C)(CN2S(=O)(=O)c2cccc(C(=O)O)c2)C1 (stereo not given)	4%	14%	.	.	.	.
COc1ccc(-c2c3c(=O)n(C)c(=O)n(C)c3cn2C2CCCCC2)cc1	.	25µM*	-29%	?	?	-11%
COc1ccccc1Nc1nc(-c2ccccc2Cl)c2cc(Br)ccc2n1	-4%	.	5%	-13%[46.1 µM]	.	1%
O=C(c1oc2ccccc2c1CSCc1ccccc1)N1CCN(c2ncccn2)CC1	?	11µM*	.	-17%	-27%	.
Cc1cc(/C=N/Nc2ncnc(N)c2[N+](=O)[O-])c(C)n1-c1ccccc1	3.5µM*	?	-7%	1.1µM*	?	?
CCC(=O)N1c2nc(-c3ccco3)nn2C2(CCCCC2)[C@@H]2CCCC[C@@H]21	0%	.	-14%	?	-21%[46.1 µM]	-3%
Cc1cccc(-n2ncc3c2CCCC3NC(=O)C2=CC(=O)CC(C)(C)O2)c1C (stereo not given)	?	7.1µM*	-13%	-22%	?	-8%
CCOC(=O)c1cnc(Nc2nc3ccccc3o2)nc1CSc1nnc(C)s1	16%	-17%	.	?	?	.
CN[C@H]1C[C@H]2c3[nH]c4ccc(-c5ccc(OC)cc5)cc4c3CCN2C(=O)[C@H]1[C@H](C)O	?	.	13µM*	.	.	?
CCOc1ccccc1C(=O)Nc1cccc2ccc(C)nc12	0%	.	-20%	0%[46.1 µM]	17%[46.1 µM]	-30%
CC1=NOC(=O)/C1=C\c1ccc(-c2ccccc2Br)o1	25µM*	-17%	.	.	.	.
COC(=O)N[C@H](C(C(=O)OC)=C(C)NCc1ccccc1)c1ccc(Cl)cc1	.	.	.	.	-17%[14.2 µM]	.
COC(=O)c1ccc(S(=O)(=O)N2CCc3ccccc32)cc1	-12%	-15%	-3%	?	2.5µM*	-14%
CCNC(=S)N(CCc1c(C)[nH]c2ccc(Cl)cc12)Cc1ccco1	?	10µM*	-16%	7.9µM*	?	?
CC(=O)N1c2ccc(S(=O)(=O)NCC3CCC(C(=O)Nc4cccc(F)c4)CC3)cc2CC1C (stereo not given)	20µM*	.	?	?	.	-9%
CCN(C(=O)c1cc2c(C)nc3ccccc3c2o1)c1cc(Cl)ccc1OC	?	10µM*	-17%	?	13µM*	14%
O=C(Nc1ccc(Br)cc1F)c1ccc2c(c1)OCCO2	-48%	-25%	-6%	?	6.3µM*	-8%
O=[N+]([O-])c1ccc(O)c(/C=N/Nc2nc3ccccc3[nH]2)c1	11%	11µM*	?	3.5µM*	2.8µM*	8.9µM*
COc1ccc(CCNC(=O)c2ccc(-c3ccc([N+](=O)[O-])cc3Cl)o2)cc1OC	13µM*	7.1µM*	-9%	?	?	-24%
COc1cc(OC)nc(Nc2nc(C(N)Cc3ccc(Cl)cc3)cs2)n1 (stereo not given)	?	.	-24%	.	.	-25%
CCOc1ccc(C(=O)NCc2ccc3c(c2)CCN3C(=O)c2ccc(C)cc2)cc1OCC	-4%	.	-24%	-6%[46.1 µM]	.	-10%
CC(NC(=O)c1cccnc1)c1nnc2n1CCN(Cc1ccc(F)cc1F)CC2 (stereo not given)	-6%	.	-2%	.	.	-7%
CCC1(C2CCN(Cc3ccc(OC)cc3)CC2)NC(=O)N(CC2COc3ccccc3O2)C1=O (stereo not given)	-22%	.	-5%	.	.	-9%
SMILES	FMDV antiviral	HCV inhibitor	VACV Venus inh	Lassa entry inh	Marburg entry inh	Vaccinia mCherry
CC(NC(=O)C1CCOCC1)c1nnc2n1CCN(Cc1ccc3ccccc3c1)CC2 (stereo not given)	-17%	.	-2%	.	.	-15%
CCCCCCN1C[C@H](n2cc(COC(=O)c3ccccc3)nn2)[C@@H](O)C[C@@H]1c1ccc(Cl)cc1	?	.	10µM*	.	.	?
Nc1cc2c(cc1Cl)-c1ccccc1C2=NO	41%	5µM*	?	29%	?	?
CCOC(=O)C1=C(C)N=c2s/c(=C\c3ccncc3)c(=O)n2C1c1ccc2c(c1)OCO2 (stereo not given)	25µM*	?	-18%	-14%	-14%	.
CN(c1cccc(NC(=O)c2ccc(C(C)(C)C)cc2)c1)S(C)(=O)=O	?	?	-20%	?	?	i
Cc1cccc(N/C(N)=N/c2nc(C)cc(C)n2)c1	-19%	?	-19%	0%	?	?
c1ccc(Oc2ccc(Nc3ncc(-c4ccccc4)o3)cc2)cc1	.	.	.	0.25µM*	.	.
CCc1ccc(OCCNc2cc(N3CCNC(C)C3)ccc2[N+](=O)[O-])cc1 (stereo not given)	-8%	14µM*	.	.	.	.
O=c1[nH]c(-c2ccccn2)nc(C(F)(F)F)c1Br	-26%	-24%	-17%	?	?	11µM*
O=C(Nc1cccc([N+](=O)[O-])c1)c1ccc2ccccc2c1O	8%	?	?	?	?	10µM*
Cc1noc(-c2ccc(N(C)Cc3ccccc3)c([N+](=O)[O-])c2)n1	16%	.	2%	?	-12%[46.1 µM]	0%
Cc1ccc(F)c(S(=O)(=O)NC(=O)C2(C)CCN2C(=O)C2(c3ccc(Cl)cc3)CCC2)c1 (stereo not given)	?	.	-25%	.	.	-11%
C#C[C@]1(O)CCC2C3CCC4=Cc5oncc5C[C@@]4(C)C3CC[C@@]21C (stereo not given in full)	?	.	-14%	.	.	-19%
O=C(c1cc(-c2ccccc2)n[nH]1)N1CCc2c([nH]c3ccccc23)C1c1ccccn1 (stereo not given)	-30%	?	?	?	5.6µM*	?
CCN(CC(=O)NCc1ccc(F)cc1)C(=O)c1oc2ccccc2c1C	34%	-11%	4%	?	8.9µM*	-7%
c1cc2c3c(cccc3c1)NC1(CCC3(CC1)Nc1cccc4cccc(c14)N3)N2	?	?	10µM*	.	.	?
CC(C)NC(=O)c1ccc2c(=O)n(C3CCCC3)c(=S)[nH]c2c1	3%	-8%	.	-11%	1%	.
Cc1ccc(-n2nc3c(=O)n(CCCC(=O)NCC(C)c4ccccc4)nc(C)c3c2C)cc1 (stereo not given)	?	22µM*	.	.	.	.
